Source: the supplement of paper PMC9262897, “Low-cost anti-mycobacterial drug discovery using engineered E. coli” (Nature Communications, 2022)
Where a name gives a salt, the structure may show the parent alone. ± gives the standard deviation of the averaged measurements.

test system: E. coli TESEC Mtb Alr; test: growth (OD600 after 10 h); higher = more growth (less inhibition); settings: arabinose 1000000 nM; compound 0.1 mM; raw OD600 reference: median of DMSO wells 0.193, cell-free background 0.041
Experimental: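 TESEC Mtb Alr E. coli, or the Alr+ wild-type control, in 384-well plates with Prestwick library compounds at 0.1 mM and 1% DMSO, across arabinose induction levels of 1E3 to 1E7 nM. Growth is read as OD600 after 10 h at 37 °C in triplicate biological replicates.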

SMILES	growth
Cc1nnc(NS(=O)(=O)c2ccc(N)cc2)s1 [Sulfamethizole]	0.155 ± 0.0088
CCC1=C(C)CN(C(=O)NCCc2ccc(S(=O)(=O)NC(=O)N[C@H]3CC[C@H](C)CC3)cc2)C1=O [Glimepiride]	0.182 ± 0.004
CC1CC(OC(=O)c2ccccc2O)CC(C)(C)C1 (stereo unspecified) [Homosalate]	0.18 ± 0.0023
CCCN(CCC)C(=O)C(CCC(=O)O)NC(=O)c1ccccc1 (stereo unspecified) [Proglumide]	0.188 ± 0.0035
NCCc1ccc(O)c(O)c1 [Dopamine hydrochloride]	0.197 ± 0.022
OCCN1CCN(CCCN2c3ccccc3Sc3ccc(Cl)cc32)CC1 [Perphenazine]	0.04167 ± 0.00035
CCN(CC)CCOC(=O)C1(C2CCCCC2)CCCCC1 [Dicyclomine hydrochloride]	0.06453 ± 0.00058
Cc1cc(-c2ccccc2)nnc1NCCN1CCOCC1 [Minaprine dihydrochloride]	0.155 ± 0.004
CCC1(C)CC(=O)NC1=O (stereo unspecified) [Ethosuximide]	0.1876 ± 0.0001
COc1nc(C)nc(Cl)c1NC1=NCCN1 [Moxonidine]	0.187 ± 0.0025
COC(=O)Nc1nc2cc(C(=O)c3cccs3)ccc2[nH]1 [Nocodazole]	0.185 ± 0.0053
CCN(CC)C(=O)/C(C#N)=C/c1cc(O)c(O)c([N+](=O)[O-])c1 [Entacapone]	0.0544 ± 0.00092
CCN(CC)CCOC(=O)C(c1ccccc1)C1CCCCC1 (stereo unspecified) [Drofenine hydrochloride]	0.0678 ± 0.00092
Cc1c(Cl)cccc1Nc1ncccc1C(=O)O [Clonixin Lysinate]	0.0952 ± 0.0017
Cn1cnc2c1c(=O)[nH]c(=O)n2C [Theobromine]	0.189 ± 0.0034
COc1cc(N)c(Cl)cc1C(=O)NC1CCN(Cc2ccccc2)CC1 [Clebopride maleate]	0.132 ± 0.0034
CCN1CCN(c2cc3c(cc2F)c(=O)c(C(=O)O)cn3C2CC2)CC1 [Enrofloxacin]	0.0391 ± 0.0002
Nc1ccn([C@H]2CC[C@@H](CO)O2)c(=O)n1 [Zalcitabine]	0.172 ± 0.0063
COCCOC(=O)C1=C(C)NC(C)=C(C(=O)OC(C)C)C1c1cccc([N+](=O)[O-])c1 (stereo unspecified) [Nimodipine]	0.0632 ± 0.0037
C[C@H]1O[C@@H](O[C@H]2[C@@H](O)C[C@H](O[C@H]3[C@@H](O)C[C@H](O[C@H]4CC[C@@]5(C)[C@H](CC[C@@H]6[C@@H]5C[C@@H](O)[C@]5(C)[C@@H](C7=CC(=O)OC7)CC[C@]65O)C4)O[C@@H]3C)O[C@@H]2C)C[C@H](O)[C@@H]1O [Digoxin]	0.176 ± 0.0061
COc1cccc2c1C(=O)c1c(O)c3c(c(O)c1C2=O)C[C@@](O)(C(C)=O)C[C@@H]3O[C@H]1C[C@H](N)[C@H](O)[C@H](C)O1 [Daunorubicin hydrochloride]	0.04253 ± 0.00038
O=C(CCNNC(=O)c1ccncc1)NCc1ccccc1 [Nialamide]	0.208 ± 0.0031
CC(=O)S[C@@H]1CC2=CC(=O)CC[C@]2(C)[C@H]2CC[C@@]3(C)[C@@H](CC[C@@]34CCC(=O)O4)[C@H]12 [Spironolactone]	0.06897 ± 0.00051
CCN1CCCC1CNC(=O)c1cc(S(N)(=O)=O)ccc1OC (stereo unspecified) [Sulpiride]	0.174 ± 0.0021
COc1ncnc(NS(=O)(=O)c2ccc(N)cc2)c1OC [Sulfadoxine]	0.174 ± 0.007
C[C@@H]1C[C@H]2[C@@H]3C[C@H](F)C4=CC(=O)C=C[C@]4(C)[C@@]3(Cl)[C@@H](O)C[C@]2(C)[C@H]1C(=O)COC(=O)C(C)(C)C [Clocortolone pivalate]	0.2 ± 0.027

same assay, conditions: arabinose 10000000 nM; compound 0.1 mM; raw OD600 reference: median of DMSO wells 0.146, cell-free background 0.041

SMILES	growth
O=C1OC(CN2CCOCC2)CN1/N=C/c1ccc([N+](=O)[O-])o1 (stereo unspecified) [Furaltadone hydrochloride]	0.0427 ± 0.0014
CN(C)CCCN1c2ccccc2CCc2ccccc21 [Imipramine hydrochloride]	0.175 ± 0.011
CCOC(=O)O[C@]1(C(=O)OCCl)CC[C@H]2[C@@H]3CCC4=CC(=O)C=C[C@]4(C)[C@H]3[C@@H](O)C[C@@]21C [Loteprednol etabonate]	0.179 ± 0.0076
CCCNC(C)C(=O)Nc1ccccc1C (stereo unspecified) [Prilocaine hydrochloride]	0.136 ± 0.0076
NS(=O)(=O)c1cc2c(cc1Cl)NCNS2(=O)=O [Hydrochlorothiazide]	0.14 ± 0.0039
Cc1cc2c(s1)Nc1ccccc1N=C2N1CCN(C)CC1 [Olanzapine]	0.136 ± 0.0056
Nc1ccc(C(=O)O)c(O)c1 [4-aminosalicylic acid]	0.153 ± 0.0068
CC(=O)Oc1ccc(C(c2ccc(OC(C)=O)cc2)c2ccccn2)cc1 [Bisacodyl]	0.168 ± 0.0065
CN(Cc1cnc2nc(N)nc(N)c2n1)c1ccc(C(=O)N[C@@H](CCC(=O)O)C(=O)O)cc1 (racemic) [Amethopterin (R,S)]	0.144 ± 0.0042
CC(C(=O)O)c1ccc(C(=O)c2ccccc2)s1 (stereo unspecified) [Tiaprofenic acid]	0.143 ± 0.006
Nc1c2ccccc2nc2ccccc12 [Aminacrine]	0.0406 ± 0.00096
CCCC(CCC)C(=O)O [Valproic acid]	0.137 ± 0.0016
Cc1[nH]cnc1CN1CCc2c(c3ccccc3n2C)C1=O [Alosetron hydrochloride]	0.1498 ± 0.001
CN(C)c1nc(N(C)C)nc(N(C)C)n1 [Altretamine]	0.163 ± 0.009
Cc1nnc(NS(=O)(=O)c2ccc(N)cc2)s1 [Sulfamethizole]	0.139 ± 0.0043
CCC1=C(C)CN(C(=O)NCCc2ccc(S(=O)(=O)NC(=O)N[C@H]3CC[C@H](C)CC3)cc2)C1=O [Glimepiride]	0.155 ± 0.0053
CC1CC(OC(=O)c2ccccc2O)CC(C)(C)C1 (stereo unspecified) [Homosalate]	0.15 ± 0.0039
CCCN(CCC)C(=O)C(CCC(=O)O)NC(=O)c1ccccc1 (stereo unspecified) [Proglumide]	0.17 ± 0.0066
NCCc1ccc(O)c(O)c1 [Dopamine hydrochloride]	0.144 ± 0.009
OCCN1CCN(CCCN2c3ccccc3Sc3ccc(Cl)cc32)CC1 [Perphenazine]	0.0462 ± 0.00053

SMILES	growth
CCN(CC)CCOC(=O)C1(C2CCCCC2)CCCCC1 [Dicyclomine hydrochloride]	0.103 ± 0.0024
Cc1cc(-c2ccccc2)nnc1NCCN1CCOCC1 [Minaprine dihydrochloride]	0.156 ± 0.0078
CCC1(C)CC(=O)NC1=O (stereo unspecified) [Ethosuximide]	0.141 ± 0.003
COc1nc(C)nc(Cl)c1NC1=NCCN1 [Moxonidine]	0.133 ± 0.0069
COC(=O)Nc1nc2cc(C(=O)c3cccs3)ccc2[nH]1 [Nocodazole]	0.142 ± 0.0038
CCN(CC)C(=O)/C(C#N)=C/c1cc(O)c(O)c([N+](=O)[O-])c1 [Entacapone]	0.0482 ± 0.00026
CCN(CC)CCOC(=O)C(c1ccccc1)C1CCCCC1 (stereo unspecified) [Drofenine hydrochloride]	0.1432 ± 0.00046
Cc1c(Cl)cccc1Nc1ncccc1C(=O)O [Clonixin Lysinate]	0.15 ± 0.0047
Cn1cnc2c1c(=O)[nH]c(=O)n2C [Theobromine]	0.155 ± 0.011
COc1cc(N)c(Cl)cc1C(=O)NC1CCN(Cc2ccccc2)CC1 [Clebopride maleate]	0.129 ± 0.0055
CCN1CCN(c2cc3c(cc2F)c(=O)c(C(=O)O)cn3C2CC2)CC1 [Enrofloxacin]	0.0419 ± 0.0033
Nc1ccn([C@H]2CC[C@@H](CO)O2)c(=O)n1 [Zalcitabine]	0.1518 ± 0.00067
COCCOC(=O)C1=C(C)NC(C)=C(C(=O)OC(C)C)C1c1cccc([N+](=O)[O-])c1 (stereo unspecified) [Nimodipine]	0.08053 ± 0.00035
C[C@H]1O[C@@H](O[C@H]2[C@@H](O)C[C@H](O[C@H]3[C@@H](O)C[C@H](O[C@H]4CC[C@@]5(C)[C@H](CC[C@@H]6[C@@H]5C[C@@H](O)[C@]5(C)[C@@H](C7=CC(=O)OC7)CC[C@]65O)C4)O[C@@H]3C)O[C@@H]2C)C[C@H](O)[C@@H]1O [Digoxin]	0.136 ± 0.0037
COc1cccc2c1C(=O)c1c(O)c3c(c(O)c1C2=O)C[C@@](O)(C(C)=O)C[C@@H]3O[C@H]1C[C@H](N)[C@H](O)[C@H](C)O1 [Daunorubicin hydrochloride]	0.0433 ± 0.0001
O=C(CCNNC(=O)c1ccncc1)NCc1ccccc1 [Nialamide]	0.144 ± 0.0023
CC(=O)S[C@@H]1CC2=CC(=O)CC[C@]2(C)[C@H]2CC[C@@]3(C)[C@@H](CC[C@@]34CCC(=O)O4)[C@H]12 [Spironolactone]	0.112 ± 0.0019
CCN1CCCC1CNC(=O)c1cc(S(N)(=O)=O)ccc1OC (stereo unspecified) [Sulpiride]	0.147 ± 0.0072
COc1ncnc(NS(=O)(=O)c2ccc(N)cc2)c1OC [Sulfadoxine]	0.14 ± 0.0077
C[C@@H]1C[C@H]2[C@@H]3C[C@H](F)C4=CC(=O)C=C[C@]4(C)[C@@]3(Cl)[C@@H](O)C[C@]2(C)[C@H]1C(=O)COC(=O)C(C)(C)C [Clocortolone pivalate]	0.151 ± 0.0033
